Reference: PubChem BioAssay AID1159580 (chemical genetic matrix, 2015)
Values joined by “and” are separate entries in the source; they are usually repeats but may differ in a detail not shown here. Equal values may be shown once. About 2,000 (36%) of roughly 5,500 compounds were called active. Roughly 18% stayed inconclusive and do not appear here. Rule as the data show it: active = normalized growth mostly below about 0.91 (no sharp cut-off); inconclusive = no clear call, values can overlap the other calls; inactive = mostly above about 0.92. The list shows a part of the results.

Assay: chemical genetic growth profiling, strain panel (AID 1159580);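 also: tested at 20 µM; growth read once vehicle control cultures reached saturation at 30 °C; 1 = growth at the plate median or of vehicle wells; lower values mean less growth of the strain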
Conditions: S. cerevisiae deletion strains, growth OD

Measured: normalized growth

CC(C[N+](C)(C)C)OC(N)=O (centres undefined)
inactive: locus YAL013W, strain DEP1, stronger effect = lower value 0.991 | locus YAL021C, strain ccr4, stronger effect = lower value 1.05 | locus YAL026C, strain drs2, stronger effect = lower value 1.03 | locus YAL030W, strain snc1, stronger effect = lower value 1.02 | locus YAL040C, strain CLN3, stronger effect = lower value 1 | locus YBL061C, strain skt5, stronger effect = lower value 1.03 | locus YBR009C, strain hhf1, stronger effect = lower value 1.01 | locus YBR021W, strain FUR4, stronger effect = lower value 1.01 | locus YBR023C, strain chs3, stronger effect = lower value 1.03 | locus YBR171W, strain sec66, stronger effect = lower value 1.05 | locus YBR229C, strain ROT2, stronger effect = lower value 0.994 | locus YBR231C, strain swc5, stronger effect = lower value 1.01 | locus YBR279W, strain paf1, stronger effect = lower value 1.03 | locus YCL011C, strain gbp2, stronger effect = lower value 1.01 | locus YCL016C, strain dcc1, stronger effect = lower value 1.03 | locus YCL029C, strain bik1, stronger effect = lower value 0.988 | locus YCL061C, strain MRC1 (second series), stronger effect = lower value 1 | locus YCL061C, strain MRC1, stronger effect = lower value 1.01 | locus YCL069W, strain vba3, stronger effect = lower value 1.03 | locus YCR088W, strain abp1, stronger effect = lower value 1.03 | locus YDL005C, strain med2, stronger effect = lower value 1.01 | locus YDL035C, strain GPR1, stronger effect = lower value 1.04 | locus YDL040C, strain nat1, stronger effect = lower value 1.02 | locus YDL074C, strain BRE1, stronger effect = lower value 0.947 | locus YDL101C, strain DUN1, stronger effect = lower value 0.976 | locus YDL185W, strain tfp1, stronger effect = lower value 0.981 | locus YDL192W, strain arf1, stronger effect = lower value 0.983 | locus YDR001C, strain nth1, stronger effect = lower value 1.03 | locus YDR069C, strain doa4, stronger effect = lower value 1.01 | locus YDR101C, strain arx1, stronger effect = lower value 0.991 | locus YDR137W, strain rgp1, stronger effect = lower value 1.04 | locus YDR150W, strain NUM1, stronger effect = lower value 1.01 | locus YDR159W, strain sac3, stronger effect = lower value 0.982 | locus YDR162C, strain NBP2, stronger effect = lower value 1.02 | locus YDR195W, strain ref2 1 | locus YDR297W, strain sur2, stronger effect = lower value 1.02 | locus YDR318W, strain mcm21, stronger effect = lower value 0.985 | locus YDR334W, strain swr1, stronger effect = lower value 1.03 | locus YDR335W, strain msn5, stronger effect = lower value 1.03 | locus YDR363W, strain ESC2, stronger effect = lower value 0.974 | locus YDR388W, stronger effect = lower value 0.992 | locus YDR392W, strain spt3, stronger effect = lower value 0.962 | locus YDR502C, strain sam2, stronger effect = lower value 0.991 | locus YEL003W, strain gim4, stronger effect = lower value 1.01 | locus YEL037C, strain rad23, stronger effect = lower value 1.04 | locus YEL061C, strain CIN8 (second series), stronger effect = lower value 1.03 | locus YEL061C, strain CIN8, stronger effect = lower value 0.995 | locus YER002W, strain NOP16, stronger effect = lower value 1.02 | locus YER015W, strain faa2, stronger effect = lower value 1.02 | locus YER016W, strain bim1, stronger effect = lower value 1.02 | locus YER110C, stronger effect = lower value 0.972 | locus YER111C, strain swi4, stronger effect = lower value 1.04 | locus YER155C, strain BEM2 (second series), stronger effect = lower value 0.998 | locus YER155C, strain BEM2, stronger effect = lower value 0.986 | locus YER167W, strain BCK2, stronger effect = lower value 1.01 | locus YFR010W, strain ubp6, stronger effect = lower value 1.02 | locus YGL078C, strain dbp3, stronger effect = lower value 0.982 | locus YGL086W, strain mad1, stronger effect = lower value 0.984 | locus YGL167C, strain pmr1, stronger effect = lower value 1.04 | locus YGL173C, strain kem1, stronger effect = lower value 1.01 | locus YGL227W, strain vid30, stronger effect = lower value 1.02 | locus YGL240W, strain doc1, stronger effect = lower value 1.01 | locus YGL248W, strain PDE1, stronger effect = lower value 0.987 | locus YGL253W, strain hxk2, stronger effect = lower value 1.02 | locus YGR078C, strain PAC10, stronger effect = lower value 0.986 and 0.968 | locus YGR135W, strain pre9, stronger effect = lower value 0.987 | locus YGR229C, strain SMI1, stronger effect = lower value 1.03 | locus YGR252W, strain gcn5, stronger effect = lower value 1.04 | locus YHR013C, strain ard1, stronger effect = lower value 1.03 | locus YHR027C, strain rpn1, stronger effect = lower value 1.03 | locus YHR030C, strain SLT2, stronger effect = lower value 0.991 and 0.986 | locus YHR079C, strain IRE1 (second series), stronger effect = lower value 0.975 | locus YHR079C, strain IRE1, stronger effect = lower value 0.976 | locus YHR094C, strain hxt1, stronger effect = lower value 0.982 | locus YHR129C, strain ARP1, stronger effect = lower value 0.988 | locus YHR142W, strain chs7, stronger effect = lower value 1.04 | locus YHR200W, strain rpn10, stronger effect = lower value 0.987 | locus YIL066C, strain RNR3, stronger effect = lower value 1.01 | locus YIL073C, strain SPO22, stronger effect = lower value 1.04 | locus YIL125W, strain kgd1, stronger effect = lower value 0.979 | locus YIR030C, strain dcg1, stronger effect = lower value 0.976 | locus YJL092W, strain hpr5, stronger effect = lower value 1.02 | locus YJL095W, strain BCK1 (second series), stronger effect = lower value 1.05 | locus YJL095W, strain BCK1, stronger effect = lower value 0.985 and 0.982 | locus YJL115W, strain asf1, stronger effect = lower value 1.04 | locus YJL129C, strain trk1, stronger effect = lower value 1.04 | locus YJL134W, strain LCB3, stronger effect = lower value 0.989 | locus YJL154C, strain vps35, stronger effect = lower value 1.03 | locus YJL164C, strain tpk1, stronger effect = lower value 1.03 | locus YJL166W, strain qcr8, stronger effect = lower value 1.01 | locus YJL168C, strain set2, stronger effect = lower value 0.981 | locus YJL187C, strain SWE1 (second series), stronger effect = lower value 0.987 | locus YJL187C, strain SWE1, stronger effect = lower value 1.03 | locus YJR043C, strain POL32, stronger effect = lower value 1.05
